The results in this text go back to ChEMBL document CHEMBL2218924, “A broad activity screen in support of a chemogenomic map for kinase signalling research and drug discovery” (Biochem J, 2013).

Experiment [1] has as its target T1, Serine/threonine-protein kinase TAO2 (Homo sapiens) (UniProt Q9UL54).
T1 sequence (whole entry): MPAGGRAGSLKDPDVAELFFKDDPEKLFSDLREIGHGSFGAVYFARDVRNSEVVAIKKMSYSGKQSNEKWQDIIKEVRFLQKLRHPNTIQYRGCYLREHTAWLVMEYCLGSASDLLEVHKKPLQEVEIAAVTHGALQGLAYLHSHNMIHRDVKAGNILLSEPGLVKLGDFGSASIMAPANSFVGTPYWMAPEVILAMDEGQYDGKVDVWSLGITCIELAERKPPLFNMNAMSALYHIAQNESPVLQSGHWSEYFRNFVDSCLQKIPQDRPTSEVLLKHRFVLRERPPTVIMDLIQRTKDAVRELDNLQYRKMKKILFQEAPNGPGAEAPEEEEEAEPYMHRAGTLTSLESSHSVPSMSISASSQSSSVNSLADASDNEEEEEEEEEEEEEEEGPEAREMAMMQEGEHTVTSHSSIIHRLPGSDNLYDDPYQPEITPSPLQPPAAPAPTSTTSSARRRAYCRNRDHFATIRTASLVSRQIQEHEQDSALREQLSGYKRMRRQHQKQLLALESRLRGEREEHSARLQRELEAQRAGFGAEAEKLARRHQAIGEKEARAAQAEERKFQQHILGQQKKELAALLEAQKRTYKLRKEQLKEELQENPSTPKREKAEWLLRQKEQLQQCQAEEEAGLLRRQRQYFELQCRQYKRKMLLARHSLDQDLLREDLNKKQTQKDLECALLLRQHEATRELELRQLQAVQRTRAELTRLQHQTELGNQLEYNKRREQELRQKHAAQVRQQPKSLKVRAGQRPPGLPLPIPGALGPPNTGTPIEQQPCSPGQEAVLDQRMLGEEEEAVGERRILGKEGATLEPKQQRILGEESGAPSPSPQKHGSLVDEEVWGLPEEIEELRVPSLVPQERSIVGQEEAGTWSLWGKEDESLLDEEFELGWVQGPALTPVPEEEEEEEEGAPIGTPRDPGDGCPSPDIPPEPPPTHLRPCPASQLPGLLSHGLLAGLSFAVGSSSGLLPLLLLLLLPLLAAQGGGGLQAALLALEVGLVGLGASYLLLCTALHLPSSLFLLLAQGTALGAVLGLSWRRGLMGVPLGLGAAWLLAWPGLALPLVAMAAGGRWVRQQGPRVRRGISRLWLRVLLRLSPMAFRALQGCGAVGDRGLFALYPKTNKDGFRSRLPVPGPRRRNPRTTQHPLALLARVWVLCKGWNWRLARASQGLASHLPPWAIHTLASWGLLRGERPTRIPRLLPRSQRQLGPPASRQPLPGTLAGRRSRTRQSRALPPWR
As to conditions: at 1 µM.

Experiment [2] addresses T1, Serine/threonine-protein kinase TAO2 (Homo sapiens). As to conditions: at 10 µM.
The target of experiment [3] is T2, Serine/threonine-protein kinase TAO3 (Homo sapiens) (UniProt Q9H2K8).
T2 sequence (whole entry): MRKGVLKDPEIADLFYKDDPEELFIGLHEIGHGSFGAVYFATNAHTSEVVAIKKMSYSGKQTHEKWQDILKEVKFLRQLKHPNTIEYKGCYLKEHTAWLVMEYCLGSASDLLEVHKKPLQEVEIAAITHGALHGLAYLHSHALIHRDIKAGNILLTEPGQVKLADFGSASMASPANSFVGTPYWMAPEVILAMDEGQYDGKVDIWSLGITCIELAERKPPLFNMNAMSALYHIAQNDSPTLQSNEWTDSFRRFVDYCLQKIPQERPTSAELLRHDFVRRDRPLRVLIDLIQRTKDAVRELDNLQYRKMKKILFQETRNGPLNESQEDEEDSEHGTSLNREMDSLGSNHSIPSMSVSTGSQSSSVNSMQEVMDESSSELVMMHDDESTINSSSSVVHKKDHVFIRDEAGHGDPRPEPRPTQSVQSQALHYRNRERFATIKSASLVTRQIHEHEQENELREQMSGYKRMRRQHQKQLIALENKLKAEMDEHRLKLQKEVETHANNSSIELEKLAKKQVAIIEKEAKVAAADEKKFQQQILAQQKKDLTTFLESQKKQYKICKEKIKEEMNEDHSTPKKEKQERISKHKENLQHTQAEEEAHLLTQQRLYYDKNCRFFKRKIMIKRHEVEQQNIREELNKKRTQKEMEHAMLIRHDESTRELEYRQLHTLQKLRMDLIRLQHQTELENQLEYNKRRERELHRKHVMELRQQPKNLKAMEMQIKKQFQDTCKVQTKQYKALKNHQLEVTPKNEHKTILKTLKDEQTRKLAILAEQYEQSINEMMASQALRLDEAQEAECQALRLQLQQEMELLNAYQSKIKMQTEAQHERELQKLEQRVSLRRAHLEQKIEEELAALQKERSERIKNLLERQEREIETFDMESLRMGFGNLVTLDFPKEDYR
As to conditions: at 1 µM.

Experiment [4] has as its target T2, Serine/threonine-protein kinase TAO3 (Homo sapiens). The following applies: at 10 µM.
Experiment [5] has as its target T3, Serine/threonine-protein kinase TBK1 (Homo sapiens) (UniProt Q9UHD2).
T3 sequence (whole entry): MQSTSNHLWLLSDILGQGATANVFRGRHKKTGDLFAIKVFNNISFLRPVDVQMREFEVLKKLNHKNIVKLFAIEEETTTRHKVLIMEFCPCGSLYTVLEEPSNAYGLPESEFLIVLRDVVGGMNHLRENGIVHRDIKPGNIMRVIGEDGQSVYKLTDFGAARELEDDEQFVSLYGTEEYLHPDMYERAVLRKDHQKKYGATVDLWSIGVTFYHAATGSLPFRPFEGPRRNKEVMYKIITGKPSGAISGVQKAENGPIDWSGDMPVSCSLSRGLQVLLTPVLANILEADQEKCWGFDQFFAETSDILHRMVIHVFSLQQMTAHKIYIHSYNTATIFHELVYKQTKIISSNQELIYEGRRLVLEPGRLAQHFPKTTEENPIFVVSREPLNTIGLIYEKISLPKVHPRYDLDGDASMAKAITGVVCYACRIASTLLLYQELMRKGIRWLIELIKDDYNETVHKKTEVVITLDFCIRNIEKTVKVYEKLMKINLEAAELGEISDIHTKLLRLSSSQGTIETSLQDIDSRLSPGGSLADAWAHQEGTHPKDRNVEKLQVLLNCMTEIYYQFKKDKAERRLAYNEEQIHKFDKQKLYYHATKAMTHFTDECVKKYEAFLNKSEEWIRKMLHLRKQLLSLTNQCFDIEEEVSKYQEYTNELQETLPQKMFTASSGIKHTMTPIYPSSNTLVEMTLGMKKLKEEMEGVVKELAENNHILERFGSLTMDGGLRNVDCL
As to conditions: at 1 µM.

Experiment [6] concerns the target Tyrosine-protein kinase SYK (Homo sapiens) (UniProt P43405). The following applies: at 10 µM.
The target in experiment [7] is T4, Mitogen-activated protein kinase kinase kinase 7 (Homo sapiens) (UniProt O43318).
T4 sequence (whole entry): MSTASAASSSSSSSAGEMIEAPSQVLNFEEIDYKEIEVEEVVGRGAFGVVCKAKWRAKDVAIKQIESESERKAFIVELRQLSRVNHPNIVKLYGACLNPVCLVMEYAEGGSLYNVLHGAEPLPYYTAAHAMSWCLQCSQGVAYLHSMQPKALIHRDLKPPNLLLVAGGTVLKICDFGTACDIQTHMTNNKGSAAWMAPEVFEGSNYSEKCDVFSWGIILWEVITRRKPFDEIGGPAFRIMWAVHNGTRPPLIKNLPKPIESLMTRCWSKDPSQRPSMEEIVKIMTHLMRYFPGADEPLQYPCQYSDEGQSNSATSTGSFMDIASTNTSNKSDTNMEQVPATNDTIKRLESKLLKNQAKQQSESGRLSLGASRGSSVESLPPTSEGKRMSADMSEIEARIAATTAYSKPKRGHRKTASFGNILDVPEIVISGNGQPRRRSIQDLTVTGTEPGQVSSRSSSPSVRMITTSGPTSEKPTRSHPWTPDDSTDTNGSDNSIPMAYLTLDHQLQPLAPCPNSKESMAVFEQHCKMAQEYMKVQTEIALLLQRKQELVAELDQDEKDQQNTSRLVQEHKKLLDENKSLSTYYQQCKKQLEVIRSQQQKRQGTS
As to conditions: at 10 µM.

Experiment [8] addresses T5, Serine/threonine-protein kinase TAO1 (Homo sapiens) (UniProt Q7L7X3).
T5 sequence (whole entry): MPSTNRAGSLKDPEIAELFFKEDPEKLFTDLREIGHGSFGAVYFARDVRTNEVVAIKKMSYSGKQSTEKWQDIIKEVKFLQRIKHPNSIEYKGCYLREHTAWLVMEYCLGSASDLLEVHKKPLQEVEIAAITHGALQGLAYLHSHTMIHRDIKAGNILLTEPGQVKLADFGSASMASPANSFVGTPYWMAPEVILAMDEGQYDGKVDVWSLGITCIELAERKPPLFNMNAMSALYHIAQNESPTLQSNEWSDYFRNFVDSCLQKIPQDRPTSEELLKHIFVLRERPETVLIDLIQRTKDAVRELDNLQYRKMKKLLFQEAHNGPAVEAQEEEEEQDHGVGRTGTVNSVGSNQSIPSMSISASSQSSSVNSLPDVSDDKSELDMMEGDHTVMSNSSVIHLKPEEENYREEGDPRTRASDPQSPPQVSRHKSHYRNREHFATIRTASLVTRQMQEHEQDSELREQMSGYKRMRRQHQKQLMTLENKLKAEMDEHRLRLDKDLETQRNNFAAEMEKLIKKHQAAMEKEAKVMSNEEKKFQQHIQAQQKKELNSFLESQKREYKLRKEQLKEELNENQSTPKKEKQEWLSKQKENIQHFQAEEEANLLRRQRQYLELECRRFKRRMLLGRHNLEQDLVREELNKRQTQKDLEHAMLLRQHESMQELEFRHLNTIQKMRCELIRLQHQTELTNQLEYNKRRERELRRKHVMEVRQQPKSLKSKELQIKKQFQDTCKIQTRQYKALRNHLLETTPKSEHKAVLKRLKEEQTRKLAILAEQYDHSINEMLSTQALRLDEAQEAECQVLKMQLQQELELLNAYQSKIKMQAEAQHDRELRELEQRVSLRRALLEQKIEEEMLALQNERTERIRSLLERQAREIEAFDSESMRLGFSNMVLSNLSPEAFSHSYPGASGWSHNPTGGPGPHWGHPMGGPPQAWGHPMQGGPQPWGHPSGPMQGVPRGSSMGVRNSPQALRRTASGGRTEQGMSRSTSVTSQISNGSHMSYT
The following applies: at 1 µM.

Experiment [9] addresses T5, Serine/threonine-protein kinase TAO1 (Homo sapiens). The following applies: at 10 µM.
The target in experiment [10] is T4, Mitogen-activated protein kinase kinase kinase 7 (Homo sapiens). As to conditions: at 1 µM.

Regarding `NC(=O)Nc1sc(-c2ccc(F)cc2)cc1C(N)=O`, the residual activity in experiment [1] was 39%; in experiment [2], 6%; in experiment [3] it was 61%; in [4] it was 16%; in experiment [5] it was 35%.
`O=c1c(-c2ccc(F)cc2)c(-c2ccncc2)[nH]n1-c1ccc(Cl)cc1`: the figures for the residual activity in experiment [6], in experiment [2] and in experiment [3] were 37%, 77% and 99%, respectively.
`N#C/C(=C1/Nc2ccccc2S1)c1ccnc(NCCc2cccnc2)n1`: the residual activity in experiment [1] amounted to 68%; in experiment [2], 24%; in experiment [3], 84%; in experiment [4] it was 37%; in experiment [5] it was 71%.
Consider `O=C(NC(NC(=S)Nc1ccc(F)c([N+](=O)[O-])c1)C(Cl)(Cl)Cl)C(c1ccccc1)c1ccccc1` (stereo unspecified), for which the residual activity was found to be 92% in experiment [7]; 93% in [8]; 83% in experiment [9]; 91% in experiment [1]; 92% in experiment [2]; 96% in [3]. Moreover, the values for the residual activity in experiment [4] and in experiment [5] were 90% and 96%, respectively.
On to `CCOC(=O)c1c(C)[nH]c(/C=C2\C(=O)Nc3ccccc32)c1C`, for which the residual activity in [10] amounted to 89%; in [7], 98%; in experiment [5], 92%.
For `CC(C)(C)c1nc2c3ccc(F)cc3c3c(=O)[nH]ccc3c2[nH]1`, the residual activity in experiment [10] stood at 44%; in experiment [7] it was 62%; in experiment [8], 56%; in experiment [9], 24%; in experiment [3], 68%; in experiment [4], 73%. Further, in [5], the residual activity is 15%.
Take `Fc1ccc(-c2nc3n(c2-c2ccncc2)CCS3)cc1`: the residual activity in [7] was found to be 88%; in [8], 99%; in experiment [9], 83%; in experiment [4], 76%.
`COc1cc2c(cc1OC)-c1n[nH]c(Nc3cccc(F)c3)c1C2`: the residual activity in [6] was 76%; in experiment [9], 61%; in [2] it was 78%; in [5], 52%.
With `Nc1ncnc2[nH]nc(Nc3ccc(F)cc3)c12`, the residual activity in experiment [6] was found to be 97%; in experiment [8], 107%; in [1], 102%; in experiment [2], 91%; in experiment [3], 101%; in [5], 77%.
Consider `NC(=O)c1cccc(-c2cc(Nc3ccc(OC(F)(F)F)cc3)ncn2)c1`, for which the values for the residual activity in [7] and in experiment [5] were 95% and 98%, respectively.
In the case of `Oc1cccc(-c2nc(N3CCOCC3)c3oc4ncccc4c3n2)c1`, the residual activity is 94% in experiment [6], 94% in experiment [9], 93% in [4] and 82% in experiment [5].
